In the supplement of paper PMC12669032:

Columns and labels:
Assay in all cases: growth AUC relative to DMSO control (median of replicates) (fraction); higher = more growth (less inhibition), active = hit call of the paper
Settings in all cases: 20 µM; 24 h;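 active = AUC reduced over 20% with Padj below 0.05 in at least 2 of 3 replicates; inactive = otherwise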
Coprococcus comes = system: Coprococcus comes
Method in brief: (§1)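 Area under the growth curve was normalised to the plate median of solvent-only wells, except on the industrial chemical plate, where row and column medians were used. Curves came from gut bacterial monocultures grown anaerobically at 37 °C in mGAM with 20 µM compound (1% DMSO), starting at OD600 0.05 and read at OD600 every hour for 24 h. The minimum OD of each curve was set to 0, and values are medians of three biological replicates grown on separate days.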

Escherichia coli ED1a = system: Escherichia coli ED1a
Method in brief: as §1

Escherichia coli IAI1 = system: Escherichia coli IAI1
Method in brief: as §1

Eubacterium rectale = system: Eubacterium rectale
Method in brief: as §1

[1] = system: Fusobacterium nucleatum subsp. animalis
Method in brief: as §1

Lactobacillus gasseri = system: Lactobacillus gasseri
Method in brief: as §1

Lactobacillus paracasei = system: Lactobacillus paracasei
Method in brief: as §1

Odoribacter splanchnicus = system: Odoribacter splanchnicus
Method in brief: as §1

[2] = system: Parabacteroides distasonis
Method in brief: as §1

Parabacteroides merdae = system: Parabacteroides merdae
Method in brief: as §1

Roseburia intestinalis = system: Roseburia intestinalis
Method in brief: as §1

Streptococcus salivarius = system: Streptococcus salivarius
Method in brief: as §1

Measured: growth AUC

O=[N+]([O-])c1ccc(O)c([N+](=O)[O-])c1
inactive: Coprococcus comes 0.904 | Escherichia coli ED1a 0.998 | Escherichia coli IAI1 0.998 | Eubacterium rectale 1.02 | [1] 0.927 | Lactobacillus gasseri 1.06 | Lactobacillus paracasei 0.97 | Odoribacter splanchnicus 0.673 | [2] 0.948 | Parabacteroides merdae 0.985 | Roseburia intestinalis 0.912 | Streptococcus salivarius 0.992

CCS(=O)(=O)c1cccnc1S(=O)(=O)NC(=O)Nc1nc(OC)cc(OC)n1
inactive: Coprococcus comes 0.968 | Escherichia coli ED1a 1 | Escherichia coli IAI1 0.999 | Eubacterium rectale 0.943 | [1] 0.912 | Lactobacillus gasseri 1.01 | Lactobacillus paracasei 0.996 | Odoribacter splanchnicus 0.897 | [2] 1.02 | Parabacteroides merdae 0.993 | Roseburia intestinalis 1 | Streptococcus salivarius 0.93

COC(=O)NCc1cc(/C(C)=N/OCc2cccc(C)n2)ccc1Cl
inactive: Coprococcus comes 1.03 | Escherichia coli ED1a 1.01 | Escherichia coli IAI1 0.972 | Eubacterium rectale 0.998 | [1] 0.933 | Lactobacillus gasseri 0.911 | Lactobacillus paracasei 0.969 | Odoribacter splanchnicus 1.01 | [2] 0.919 | Parabacteroides merdae 0.955 | Roseburia intestinalis 0.957 | Streptococcus salivarius 1.01

OC(Cc1ccccc1Cl)(Cn1[nH]cnc1=S)C1(Cl)CC1 (stereo not given)
inactive: Coprococcus comes 0.932 | Escherichia coli ED1a 1.02 | Escherichia coli IAI1 1.04 | Eubacterium rectale 0.897 | [1] 1.02 | Lactobacillus gasseri 1.01 | Lactobacillus paracasei 1.04 | Odoribacter splanchnicus 0.825 | [2] 0.916 | Parabacteroides merdae 0.894 | Roseburia intestinalis 0.978 | Streptococcus salivarius 0.959

COc1cc(Cl)c(OC)cc1Cl
inactive: Coprococcus comes 1.04 | Escherichia coli ED1a 1.03 | Escherichia coli IAI1 1.01 | Eubacterium rectale 0.986 | [1] 0.951 | Lactobacillus gasseri 0.94 | Lactobacillus paracasei 0.94 | Odoribacter splanchnicus 1 | [2] 1.02 | Parabacteroides merdae 1.05 | Roseburia intestinalis 1.04 | Streptococcus salivarius 1.04

CC1(C)C(/C=C(\Cl)c2ccc(Cl)cc2)C1C(=O)OC(C#N)c1ccc(F)c(Oc2ccccc2)c1 (stereo not given)
inactive: Coprococcus comes 0.968 | Escherichia coli ED1a 0.986 | Escherichia coli IAI1 1.01 | Eubacterium rectale 0.864 | [1] 1.02 | Lactobacillus gasseri 1.04 | Lactobacillus paracasei 0.913 | Odoribacter splanchnicus 1.03 | [2] 1 | Parabacteroides merdae 1 | Roseburia intestinalis 1.07 | Streptococcus salivarius 1.03

CCOP(=O)(NC(C)C)Oc1ccc(SC)c(C)c1 (stereo not given)
inactive: Coprococcus comes 0.974 | Escherichia coli ED1a 0.985 | Escherichia coli IAI1 0.953 | Eubacterium rectale 1.04 | [1] 0.903 | Lactobacillus gasseri 0.895 | Lactobacillus paracasei 0.965 | Odoribacter splanchnicus 0.954 | [2] 0.77 | Parabacteroides merdae 0.966 | Roseburia intestinalis 1.02 | Streptococcus salivarius 0.951

c1nc[n]([Sn]([CH]2CCCCC2)([CH]2CCCCC2)[CH]2CCCCC2)n1
inactive: Coprococcus comes 0.723 | Escherichia coli ED1a 1.06 | Escherichia coli IAI1 1.06 | Eubacterium rectale 0.908 | [1] 1.03 | Lactobacillus gasseri 1.03 | Lactobacillus paracasei 0.972 | Odoribacter splanchnicus 1.03 | [2] 0.927 | Streptococcus salivarius 1.01
active: Parabacteroides merdae 0.746 | Roseburia intestinalis 0.654

O=C1C(Cl)=C(Cl)C(=O)C(Cl)=C1Cl
inactive: Coprococcus comes 1.02 | Escherichia coli ED1a 1.03 | Escherichia coli IAI1 1.02 | Eubacterium rectale 0.844 | [1] 1.01 | Lactobacillus gasseri 0.973 | Lactobacillus paracasei 1.01 | Odoribacter splanchnicus 0.912 | [2] 1.04 | Parabacteroides merdae 0.927 | Roseburia intestinalis 0.995 | Streptococcus salivarius 1.01

CNC(=O)Oc1cccc2c1OC(C)(C)C2O (stereo not given)
inactive: Coprococcus comes 1.05 | Escherichia coli ED1a 1.01 | Escherichia coli IAI1 1.01 | Eubacterium rectale 1.05 | [1] 1.15 | Lactobacillus gasseri 0.862 | Lactobacillus paracasei 1.11 | Odoribacter splanchnicus 1.02 | [2] 0.88 | Parabacteroides merdae 1.09 | Roseburia intestinalis 0.979 | Streptococcus salivarius 1.02

CC(C)N(Cc1ccccc1)C(=O)C(C)(C)C
inactive: Coprococcus comes 0.988 | Escherichia coli ED1a 0.966 | Escherichia coli IAI1 0.971 | Eubacterium rectale 1.03 | [1] 0.969 | Lactobacillus gasseri 0.814 | Lactobacillus paracasei 0.934 | Odoribacter splanchnicus 1.07 | [2] 0.989 | Parabacteroides merdae 0.948 | Roseburia intestinalis 0.898 | Streptococcus salivarius 0.961

C#CCOc1ccc(CCNC(=O)C(OCC#C)c2ccc(Cl)cc2)cc1OC (stereo not given)
active: [2] 0.689
inactive: Coprococcus comes 0.992 | Escherichia coli ED1a 1.01 | Escherichia coli IAI1 0.996 | Eubacterium rectale 1.04 | [1] 0.943 | Lactobacillus gasseri 0.926 | Lactobacillus paracasei 0.98 | Odoribacter splanchnicus 1.03 | Parabacteroides merdae 0.948 | Roseburia intestinalis 0.959 | Streptococcus salivarius 0.984

CCOP(=O)(OCC)Oc1ccc([N+](=O)[O-])cc1
inactive: Coprococcus comes 1.03 | Escherichia coli ED1a 0.988 | Escherichia coli IAI1 1.03 | Eubacterium rectale 0.91 | [1] 1.06 | Lactobacillus gasseri 1.02 | Lactobacillus paracasei 1.04 | Odoribacter splanchnicus 1.05 | [2] 0.999 | Parabacteroides merdae 0.986 | Roseburia intestinalis 1.03 | Streptococcus salivarius 1.01

Cc1ccccc1CO[C@@H]1C[C@@]2(C(C)C)CC[C@]1(C)O2 (mixture of isomers)
inactive: Coprococcus comes 1 | Escherichia coli ED1a 1.02 | Escherichia coli IAI1 0.961 | Eubacterium rectale 1.14 | [1] 1.02 | Lactobacillus gasseri 0.96 | Lactobacillus paracasei 1.01 | Odoribacter splanchnicus 1.04 | [2] 0.887 | Parabacteroides merdae 1 | Roseburia intestinalis 0.978 | Streptococcus salivarius 0.97

O=c1oc2ccccc2c(O)c1C(CC(O)c1ccc(-c2ccc(Br)cc2)cc1)c1ccccc1 (stereo not given)
active: Odoribacter splanchnicus 0.167 | [2] 0.516 | Parabacteroides merdae 0.25 | Roseburia intestinalis 0.654 | Streptococcus salivarius 0.553
inactive: Coprococcus comes 0.923 | Escherichia coli ED1a 1 | Escherichia coli IAI1 0.97 | Eubacterium rectale 0.883 | [1] 0.936 | Lactobacillus gasseri 0.801 | Lactobacillus paracasei 0.838

COC(=O)N(OC)c1ccccc1COc1ccn(-c2ccc(Cl)cc2)n1
active: [2] 0.57
inactive: Coprococcus comes 0.998 | Escherichia coli ED1a 1.02 | Escherichia coli IAI1 0.99 | Eubacterium rectale 1.1 | [1] 1.19 | Lactobacillus gasseri 0.88 | Lactobacillus paracasei 0.988 | Odoribacter splanchnicus 0.881 | Parabacteroides merdae 0.911 | Roseburia intestinalis 0.945 | Streptococcus salivarius 0.928

CCOC(=O)CC(SP(=O)(OC)OC)C(=O)OCC (stereo not given)
inactive: Coprococcus comes 1 | Escherichia coli ED1a 0.97 | Escherichia coli IAI1 0.976 | Eubacterium rectale 1.09 | [1] 0.893 | Lactobacillus gasseri 0.883 | Lactobacillus paracasei 0.973 | Odoribacter splanchnicus 0.913 | [2] 0.902 | Parabacteroides merdae 0.975 | Roseburia intestinalis 0.997 | Streptococcus salivarius 1.01

CCOP(=O)(OCC)OP(=O)(OCC)OCC
inactive: Coprococcus comes 0.976 | Escherichia coli ED1a 0.982 | Escherichia coli IAI1 1.02 | Eubacterium rectale 1.19 | [1] 1.02 | Lactobacillus gasseri 0.954 | Lactobacillus paracasei 0.961 | Odoribacter splanchnicus 0.986 | [2] 0.946 | Parabacteroides merdae 0.919 | Roseburia intestinalis 0.969 | Streptococcus salivarius 1.03

CNC(=O)CSP(=S)(OC)OC
inactive: Coprococcus comes 1.01 | Escherichia coli ED1a 0.977 | Escherichia coli IAI1 0.959 | Eubacterium rectale 1.06 | [1] 0.957 | Lactobacillus gasseri 0.911 | Lactobacillus paracasei 0.962 | Odoribacter splanchnicus 0.954 | [2] 0.9 | Parabacteroides merdae 0.979 | Roseburia intestinalis 0.982 | Streptococcus salivarius 0.968

COP(=S)(OC)Oc1ccc(S(C)=O)c(C)c1 (stereo not given)
inactive: Coprococcus comes 1.04 | Escherichia coli ED1a 0.975 | Escherichia coli IAI1 1.04 | Eubacterium rectale 1.06 | [1] 1.02 | Lactobacillus gasseri 1.02 | Lactobacillus paracasei 1.01 | Odoribacter splanchnicus 0.979 | [2] 1.03 | Parabacteroides merdae 0.988 | Roseburia intestinalis 1.07 | Streptococcus salivarius 0.988

CNC(=O)Oc1ccccc1C(C)C
inactive: Coprococcus comes 1.04 | Escherichia coli ED1a 1.01 | Escherichia coli IAI1 1.02 | Eubacterium rectale 1.07 | [1] 1.07 | Lactobacillus gasseri 1.04 | Lactobacillus paracasei 0.861 | Odoribacter splanchnicus 1.03 | [2] 0.998 | Parabacteroides merdae 1.03 | Roseburia intestinalis 1.06 | Streptococcus salivarius 1.04

O=C1C(Cl)=C(Cl)C(=O)c2ccccc21
inactive: Coprococcus comes 1.05 | Escherichia coli ED1a 1.02 | Escherichia coli IAI1 0.973 | Eubacterium rectale 1.34 | [1] 1.02 | Lactobacillus gasseri 0.929 | Lactobacillus paracasei 0.941 | Odoribacter splanchnicus 0.797 | [2] 0.938 | Parabacteroides merdae 0.967 | Roseburia intestinalis 1.13 | Streptococcus salivarius 0.955

CCOP(=O)(OCC)ON1C(=O)c2cccc3cccc(c23)C1=O
inactive: Coprococcus comes 0.971 | Escherichia coli ED1a 0.994 | Escherichia coli IAI1 0.958 | Eubacterium rectale 1.16 | [1] 0.961 | Lactobacillus gasseri 0.954 | Lactobacillus paracasei 0.971 | Roseburia intestinalis 0.9 | Streptococcus salivarius 1.03
active: Odoribacter splanchnicus 0.484 | [2] 0.619 | Parabacteroides merdae 0.794

CCN(CC)C(=O)SCc1ccc(Cl)cc1
inactive: Coprococcus comes 0.966 | Escherichia coli ED1a 1.01 | Escherichia coli IAI1 1.01 | Eubacterium rectale 0.921 | [1] 0.957 | Lactobacillus gasseri 1.08 | Lactobacillus paracasei 0.879 | Odoribacter splanchnicus 0.937 | [2] 0.943 | Parabacteroides merdae 0.972 | Roseburia intestinalis 0.983 | Streptococcus salivarius 0.986

O=C(O)c1cc(Cl)ccc1Cl
inactive: Coprococcus comes 0.994 | Escherichia coli ED1a 0.97 | Escherichia coli IAI1 0.984 | Eubacterium rectale 1.02 | [1] 0.994 | Lactobacillus gasseri 0.869 | Lactobacillus paracasei 0.934 | Odoribacter splanchnicus 1.08 | [2] 0.978 | Parabacteroides merdae 0.96 | Roseburia intestinalis 0.993 | Streptococcus salivarius 1.01
